Among the data in PMC7862700, “An all-to-all approach to the identification of sequence-specific readers for epigenetic DNA modifications on cytosine” are binding signal values, retold here.

Test in all cases: DAPPL (digital affinity profiling via proximity ligation, sequencing); 10 mM Tris-HCl pH 7.5, 50 mM NaCl, 1 mM DTT, 4% glycerol, room temperature, 30 min; GST-TFs on glutathione beads, 16-mer random dsDNA library, 0.1% formaldehyde crosslink after washing; high values mean tight binding
Holding throughout (conditions): protein: recombinant; tags: N-terminal GST; dsDNA, one strand shown

One assay has as its target T1, FLI1 (Homo sapiens, UniProt Q01543 1-452).
T1 sequence: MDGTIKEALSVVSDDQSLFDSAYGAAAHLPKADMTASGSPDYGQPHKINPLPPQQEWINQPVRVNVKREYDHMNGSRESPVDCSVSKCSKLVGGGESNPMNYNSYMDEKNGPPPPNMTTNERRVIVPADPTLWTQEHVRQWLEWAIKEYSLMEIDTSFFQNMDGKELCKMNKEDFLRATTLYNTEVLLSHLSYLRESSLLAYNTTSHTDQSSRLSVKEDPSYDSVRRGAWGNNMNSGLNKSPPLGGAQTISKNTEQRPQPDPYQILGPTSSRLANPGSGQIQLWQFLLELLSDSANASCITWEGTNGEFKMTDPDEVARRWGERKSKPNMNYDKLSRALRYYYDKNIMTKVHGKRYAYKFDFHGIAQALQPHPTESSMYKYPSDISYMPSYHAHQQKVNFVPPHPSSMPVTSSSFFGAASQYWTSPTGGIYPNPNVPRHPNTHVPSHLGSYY
The procedure, abridged: (§1)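 Human transcription factors were made in yeast as GST fusions, captured on glutathione beads and barcoded with DNA. With a tag-only sample included, the pool was incubated with 200 nmole of a random double-stranded 16-mer DNA library in Tris/NaCl/DTT/glycerol buffer at room temperature for 30 min, then crosslinked with 0.1% formaldehyde after washing, ligated by proximity, amplified and sequenced. For binding signal, each hexamer's read frequency for a factor is divided by its frequency for the tag-only sample.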

The target of another assay is T2, ELK1 (Homo sapiens, UniProt P19419 1-428).
T2 sequence: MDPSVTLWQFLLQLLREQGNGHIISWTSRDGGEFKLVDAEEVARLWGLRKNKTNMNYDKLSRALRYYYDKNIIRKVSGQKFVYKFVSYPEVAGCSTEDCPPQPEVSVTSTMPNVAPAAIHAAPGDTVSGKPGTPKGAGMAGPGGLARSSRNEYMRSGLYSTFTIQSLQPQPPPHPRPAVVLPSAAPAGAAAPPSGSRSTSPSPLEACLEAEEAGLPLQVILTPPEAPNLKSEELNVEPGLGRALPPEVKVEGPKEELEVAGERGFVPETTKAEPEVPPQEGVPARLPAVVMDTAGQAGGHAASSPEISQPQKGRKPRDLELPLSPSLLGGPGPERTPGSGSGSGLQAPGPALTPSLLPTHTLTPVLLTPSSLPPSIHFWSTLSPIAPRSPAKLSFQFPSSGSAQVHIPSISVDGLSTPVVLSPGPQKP
An outline of the steps:
as §1

The next assay deals with T3, GABPA (Homo sapiens, UniProt Q06546 1-454).
T3 sequence: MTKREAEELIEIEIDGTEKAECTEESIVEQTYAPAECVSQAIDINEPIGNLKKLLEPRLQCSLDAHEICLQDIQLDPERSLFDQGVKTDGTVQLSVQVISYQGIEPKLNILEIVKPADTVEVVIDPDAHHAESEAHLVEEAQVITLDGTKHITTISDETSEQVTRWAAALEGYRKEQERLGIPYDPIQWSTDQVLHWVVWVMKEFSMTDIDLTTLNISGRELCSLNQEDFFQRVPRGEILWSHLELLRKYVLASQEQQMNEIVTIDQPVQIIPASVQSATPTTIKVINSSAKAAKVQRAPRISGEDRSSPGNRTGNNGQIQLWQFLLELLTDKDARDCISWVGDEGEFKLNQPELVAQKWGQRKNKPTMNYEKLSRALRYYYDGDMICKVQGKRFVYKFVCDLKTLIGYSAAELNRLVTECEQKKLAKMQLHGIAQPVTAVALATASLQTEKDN
An outline of the steps:
as §1

Another assay deals with T4, ERG (Homo sapiens, UniProt P11308 1-479).
T4 sequence: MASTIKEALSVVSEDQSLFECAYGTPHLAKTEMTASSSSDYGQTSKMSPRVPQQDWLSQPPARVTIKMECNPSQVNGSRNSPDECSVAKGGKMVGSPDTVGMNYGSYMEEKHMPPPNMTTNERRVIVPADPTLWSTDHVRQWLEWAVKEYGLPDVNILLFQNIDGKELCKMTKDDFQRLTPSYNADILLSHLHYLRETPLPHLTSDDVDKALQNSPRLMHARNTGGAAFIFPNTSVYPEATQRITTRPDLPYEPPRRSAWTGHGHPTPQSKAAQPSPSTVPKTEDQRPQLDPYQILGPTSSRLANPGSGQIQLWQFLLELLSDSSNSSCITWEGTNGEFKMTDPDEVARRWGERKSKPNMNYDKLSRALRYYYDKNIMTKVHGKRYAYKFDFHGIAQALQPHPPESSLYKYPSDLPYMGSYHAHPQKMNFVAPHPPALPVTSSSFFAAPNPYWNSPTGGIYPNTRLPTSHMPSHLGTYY
An outline of the steps: as §1

Another assay deals with ELF1 (Homo sapiens, UniProt P32519 1-619). An outline of the steps: as §1
ELF1, sequence (P32519 whole entry): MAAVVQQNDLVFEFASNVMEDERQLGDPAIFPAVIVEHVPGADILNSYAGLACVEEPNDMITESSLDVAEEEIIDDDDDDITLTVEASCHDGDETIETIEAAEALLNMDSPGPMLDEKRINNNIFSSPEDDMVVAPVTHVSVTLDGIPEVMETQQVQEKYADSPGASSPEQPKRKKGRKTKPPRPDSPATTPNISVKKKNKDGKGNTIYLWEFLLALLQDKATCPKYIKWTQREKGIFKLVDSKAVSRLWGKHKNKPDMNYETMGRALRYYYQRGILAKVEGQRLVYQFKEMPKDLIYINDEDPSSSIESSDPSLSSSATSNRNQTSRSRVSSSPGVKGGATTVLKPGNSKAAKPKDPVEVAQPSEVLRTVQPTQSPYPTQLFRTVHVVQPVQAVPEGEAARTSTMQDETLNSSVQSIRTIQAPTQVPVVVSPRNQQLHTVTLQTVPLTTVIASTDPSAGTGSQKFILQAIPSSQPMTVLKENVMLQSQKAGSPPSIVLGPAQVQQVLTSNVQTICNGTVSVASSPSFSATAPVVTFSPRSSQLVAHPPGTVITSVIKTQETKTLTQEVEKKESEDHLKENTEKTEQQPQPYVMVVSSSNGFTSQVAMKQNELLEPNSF
For another assay, the target named is T5, EHF (Homo sapiens, UniProt Q9NZC4 1-300).
T5 sequence: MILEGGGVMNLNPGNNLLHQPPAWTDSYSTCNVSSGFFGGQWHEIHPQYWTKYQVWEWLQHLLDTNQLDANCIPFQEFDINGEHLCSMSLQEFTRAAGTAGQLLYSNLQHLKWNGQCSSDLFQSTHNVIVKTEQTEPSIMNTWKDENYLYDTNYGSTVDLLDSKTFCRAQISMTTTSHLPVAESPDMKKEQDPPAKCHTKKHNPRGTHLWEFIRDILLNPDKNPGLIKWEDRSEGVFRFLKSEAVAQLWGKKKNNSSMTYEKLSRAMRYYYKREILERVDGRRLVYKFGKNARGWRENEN
An outline of the steps:
as §1

In another assay the target is SPIB (Homo sapiens, UniProt Q01892 1-262). An outline of the steps:
as §1

The target in the next assay is T6, ELK3 (Homo sapiens, UniProt P41970 1-407).
T6 sequence: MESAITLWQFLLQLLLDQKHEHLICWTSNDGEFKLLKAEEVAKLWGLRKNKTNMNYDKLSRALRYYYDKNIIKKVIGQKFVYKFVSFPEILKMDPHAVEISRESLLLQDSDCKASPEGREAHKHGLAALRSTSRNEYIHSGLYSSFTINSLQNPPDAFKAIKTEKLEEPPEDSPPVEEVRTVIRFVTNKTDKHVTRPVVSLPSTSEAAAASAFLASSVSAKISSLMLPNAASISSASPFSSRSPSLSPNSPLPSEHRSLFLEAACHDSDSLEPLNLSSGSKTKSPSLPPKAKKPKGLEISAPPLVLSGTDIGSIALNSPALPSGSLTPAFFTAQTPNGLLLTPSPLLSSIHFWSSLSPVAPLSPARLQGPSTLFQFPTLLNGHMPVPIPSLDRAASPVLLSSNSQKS
The procedure, abridged: as §1

For another assay, the target named is T7, SPIC (Homo sapiens, UniProt Q8N5J4 1-248).
T7 sequence: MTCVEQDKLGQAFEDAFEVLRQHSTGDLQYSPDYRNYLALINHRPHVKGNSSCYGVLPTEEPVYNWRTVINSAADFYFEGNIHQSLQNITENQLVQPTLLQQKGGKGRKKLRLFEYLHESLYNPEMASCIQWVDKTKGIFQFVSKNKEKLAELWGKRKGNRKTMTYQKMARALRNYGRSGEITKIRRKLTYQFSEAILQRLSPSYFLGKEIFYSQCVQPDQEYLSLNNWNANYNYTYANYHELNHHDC
The procedure, abridged: as §1

A further assay deals with ELF4 (Homo sapiens, UniProt Q99607 1-663). The procedure, abridged:
as §1

SPIB, sequence (Q01892 whole entry): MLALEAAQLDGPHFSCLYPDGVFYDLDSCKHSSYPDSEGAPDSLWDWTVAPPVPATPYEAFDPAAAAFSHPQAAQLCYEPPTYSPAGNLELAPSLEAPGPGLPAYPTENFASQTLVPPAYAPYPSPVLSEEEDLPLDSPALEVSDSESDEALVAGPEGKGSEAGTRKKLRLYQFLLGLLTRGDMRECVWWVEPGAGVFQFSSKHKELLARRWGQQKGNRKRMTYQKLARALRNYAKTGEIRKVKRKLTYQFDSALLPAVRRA
ELF4, sequence (Q99607 whole entry): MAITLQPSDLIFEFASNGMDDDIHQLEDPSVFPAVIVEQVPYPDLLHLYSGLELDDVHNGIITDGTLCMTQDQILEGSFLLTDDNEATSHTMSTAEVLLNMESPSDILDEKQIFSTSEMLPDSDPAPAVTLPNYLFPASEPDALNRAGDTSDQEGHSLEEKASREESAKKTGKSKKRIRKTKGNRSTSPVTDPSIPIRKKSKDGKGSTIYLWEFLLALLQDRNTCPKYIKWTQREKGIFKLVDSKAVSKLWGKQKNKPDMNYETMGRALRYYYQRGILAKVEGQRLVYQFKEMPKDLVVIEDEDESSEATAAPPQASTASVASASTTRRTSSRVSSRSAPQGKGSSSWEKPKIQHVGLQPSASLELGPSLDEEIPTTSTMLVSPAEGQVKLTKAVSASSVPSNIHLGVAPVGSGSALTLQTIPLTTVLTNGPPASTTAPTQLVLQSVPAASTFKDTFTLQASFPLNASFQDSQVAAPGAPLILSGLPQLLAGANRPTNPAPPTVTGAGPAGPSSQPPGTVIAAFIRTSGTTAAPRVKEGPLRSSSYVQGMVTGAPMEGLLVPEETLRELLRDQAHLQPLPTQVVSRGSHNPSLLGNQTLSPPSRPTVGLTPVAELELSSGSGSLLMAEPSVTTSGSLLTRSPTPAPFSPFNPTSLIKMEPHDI

As for CGTTGC, the binding signal is 1.09 fold enrichment (6-mer frequency, TF over GST control) with FLI1; 1.19 fold enrichment (6-mer frequency, TF over GST control) with ELK1; 1.04 fold enrichment (6-mer frequency, TF over GST control) in the assay with GABPA; 1.06 fold enrichment (6-mer frequency, TF over GST control) with ERG; 1.11 fold enrichment (6-mer frequency, TF over GST control) with ELF1; 1.07 fold enrichment (6-mer frequency, TF over GST control) with EHF. Besides, the binding signal with SPIB is 1.18 fold enrichment (6-mer frequency, TF over GST control); with ELK3 it was 1.04 fold enrichment (6-mer frequency, TF over GST control); with SPIC, 1.25 fold enrichment (6-mer frequency, TF over GST control); in the assay with ELF4 it was 1.06 fold enrichment (6-mer frequency, TF over GST control).
